HP1b chromo inh: HTS for Inhibitors of HP1-beta Chromodomain Interactions with Methylated Histone Tails; Potency, µM (doses to about 114 µM), inactives show at the highest dose activity change, negative = inhibition, hits mostly inhibitors; 390,000 compounds, 0.56% hits; Chromobox protein homolog 1 (Homo sapiens), P83916; AlphaScreen HP1-beta / biotin-H3K9me3 peptide binding; further: nearly all actives have a fitted effect of over 70% in size
Target sequence (P83916 whole entry, looked up): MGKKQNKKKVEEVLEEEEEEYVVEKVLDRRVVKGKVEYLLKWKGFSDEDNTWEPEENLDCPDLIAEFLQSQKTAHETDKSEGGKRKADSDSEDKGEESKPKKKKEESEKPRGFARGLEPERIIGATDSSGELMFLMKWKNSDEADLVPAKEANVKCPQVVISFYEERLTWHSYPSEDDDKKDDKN
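Compound inhibition of the preformed complex between 50 nM HP1-beta and 50 nM biotinylated H3K9me3 peptide was read by AlphaScreen. Buffer was PBS pH 7.4 with 0.01% Tween-20. Incubations ran 30 min at room temperature, with 10 ug/mL donor/acceptor beads.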
Sfp PPTase inh: qHTS Assay for Inhibitors of Bacillus subtilis Sfp phosphopantetheinyl transferase (PPTase); Biochemical Sfp PPTase activity, qHTS; Potency, µM, without a hit: largest response in the series, negative = inhibition, hits mostly inhibitors; AID 1490, 2009; 4'-phosphopantetheinyl transferase ffp (Bacillus subtilis), Q9F4F7; 310,000 compounds, 3.5% hits;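 further: the enzyme is Sfp with the accession as filed and its product quenches rhodamine fluorescence; 0% = enzyme reaction without inhibitor and -100% = no enzyme wells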
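Reaction rates are the 30-min fluorescence difference (ex 525, em 598 nm) in wells containing 15 nM Sfp, 5 uM rhodamine-CoA and 12.5 uM BHQ-2-YbbR at pH 7.6 with 10 mM MgCl2.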
JMJD2A Tudor inh: qHTS Assay for Inhibitors of JMJD2A-Tudor Domain | AlphaScreen JMJD2A-Tudor / H3K4me3 peptide binding | Potency, µM (titrated, usually from 114 µM), inactives show at the highest dose activity change, negative = inhibition, usual class: inhibitors | 390,000 compounds, 4.4% hits | AID 504339, 2011; further: on the % scale 0 is the no-effect control and ±100 the full control effect; nearly all actives have a fitted effect of over 50% in size
BAZ2B inh: qHTS Assay for Inhibitors of BAZ2B; Bromodomain adjacent to zinc finger domain protein 2B (Homo sapiens), Q9UIF8; AlphaScreen BAZ2B-H3K14Ac peptide displacement; Potency, µM (titrated, usually from 114 µM), inactives show at the highest dose activity change, negative = inhibition, actives largely listed as inhibitors; 360,000 compounds, 4.4% hits; AID 504333, 2011; further: on the % scale 0 is the no-effect control and ±100 the full control effect; nearly all actives have a fitted effect of over 60% in size
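Inhibition is scored as reduced AlphaScreen emission. The BAZ2B/b-H3(5-23)K14Ac complex (50 nM each) in PBS pH 7.4, 0.01% Tween-20 meets compound (up to 110 uM) for 30 min at RT before bead addition.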
L3MBTL1 block: qHTS Assay for the Inhibitors of L3MBTL1; Lethal(3)malignant brain tumor-like protein 1 (Homo sapiens), Q9Y468; AlphaScreen L3MBTL1–H3K9me1 peptide binding; Potency, µM (series often up to 57.1 µM), inactives show at the top dose activity, negative = inhibition, most hits filed as inhibitors; 230,000 compounds, 0.66% hits; further: on the % scale 0 is the no-effect control and ±100 the full control effect; nearly all actives have a fitted effect of over 60% in size
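L3MBTL1 (50 nM) pre-complexed 30 min with biotinylated H3(1-15)K9me1 peptide (75 nM), then compounds added for 30 min at room temperature; AlphaScreen streptavidin donor/nickel chelate acceptor beads (10 ug/mL final) read after 30 min dark incubation.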
G9a block: qHTS Assay for Inhibitors of Histone Lysine Methyltransferase G9a | G9a H3K9 monomethylation, AlphaScreen, 2 h | 350,000 compounds, 8.8% hits | Potency, µM (series often up to 102 µM), for the others: top-dose activity, negative = inhibition, hits mostly inhibitors; further: on the % scale 0 is the no-effect control and ±100 the full control effect; nearly all actives have a fitted effect of over 75% in size
Target sequence (Q96KQ7 913-1193 limits assumed): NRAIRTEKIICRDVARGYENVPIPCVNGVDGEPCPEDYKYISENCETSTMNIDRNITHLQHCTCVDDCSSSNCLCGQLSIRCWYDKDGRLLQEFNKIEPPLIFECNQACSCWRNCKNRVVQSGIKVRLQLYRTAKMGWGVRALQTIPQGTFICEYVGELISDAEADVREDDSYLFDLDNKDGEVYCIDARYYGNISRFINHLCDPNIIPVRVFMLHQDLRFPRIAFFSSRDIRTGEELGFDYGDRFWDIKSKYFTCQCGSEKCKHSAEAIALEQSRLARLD
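Enzyme 20 nM + cpd, 15 min RT; add b-H3K9 pep 500 nM / SAM 20 uM; 2 h RT; anti-H3K9me1 Ab 0.5 ug/mL + SA donor / anti-rabbit acceptor beads 20 ug/mL each, 10 min; AlphaScreen read.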
An asterisk follows results filed as active; ? = inconclusive; · = no result given; ! = not confirmed by another sample; [ ] = remark or other dose. Hits are enriched below; roughly 12% of the tested compounds scored in any of these assays. The call rests on the fitted dose curve; in most records, active means well fitted curve in the direction sought with a large enough effect; inconclusive means small, poorly fitted or top-dose-only effect, or another doubt; inactive means no such curve, though single readings can be large; an effect the other way counts as inactive or inconclusive. Potency means the concentration at half of the fitted maximal effect.

SMILES	HP1b chromo inh	Sfp PPTase inh	JMJD2A Tudor inh	BAZ2B inh	L3MBTL1 block	G9a block
CCCCC1=CC2=C(c3ccco3)C(=O)C(C)(OC(=O)c3ccc(OC)cc3)C(=O)C2=CN1C1CCCCC1 (stereo not drawn)	-20%	56µM*!	?	?	·	?
COc1cccc(-c2nc(S(=O)(=O)c3ccccc3)c(NCc3ccccc3)o2)c1	22%	·	-18%	-23%	·	-42%[59 µM]
CCCOc1ccc(C(=O)NNC(=S)NC(=O)c2ccco2)cc1	?	3%	-31%	-12%	7%	40µM*
O=C(O)/C=C/c1ccc(-c2cccc(C(F)(F)F)c2)o1	48%	3%	-20%	-1%	·	45µM*
Cc1ccn2c(Nc3ccc4c(c3)OCO4)c(-c3ccc(N(C)C)cc3)nc2c1	-3%	·	?	·	·	2µM*
CC(C)CC(=O)NCC(c1ccc2c(c1)OCO2)N1CCN(c2ccccc2)CC1 (stereo not drawn)	20%[57 µM]	·	-17%	-13%	·	-2%[59 µM]
Cc1ccc2c(c1)sc[n+]2Cc1ccccc1	21%	25µM*	28µM*	71µM*	-5%	?
CCOC(=O)c1c(CN2CCN(c3ccccc3)CC2)oc2ccc(O)cc12	-2%	4%	?	?	-12%	40µM*
CN1C(=O)C[C@H](C(=O)O)[C@@H]1c1cccnc1	·	-9%	·	·	·	·
Cc1nn2c(=O)cc(COC(=O)c3ccc(NC(=O)c4cccs4)cc3)nc2s1	13%	·	-15%	-30%	·	14%[59 µM]
Cc1ccc(NC(=O)COc2coc(CN3CCc4ccccc43)cc2=O)cc1Cl	-35%	·	45µM*	50µM*	?	-26%
COc1ccc(-c2cn3nc(N4CCC(C(=O)Nc5ccccc5OC)CC4)sc3n2)cc1	24%	·	-13%	-1%	·	-41%[59 µM]
CC(C)(C)Nc1nc(-c2ccc3c(c2)CCN3C(=O)C2CC2)cs1	?	-22%	?	?	·	40µM*
C=CC(=O)NCC1OCCc2ccccc21 (stereo not drawn)	8%	12%	4%[11.4 µM]	-8%	8%	16%[12.7 µM]
Cc1ccc(NC(=O)CSCC(=O)N(C)CCOc2ccc(Cl)cc2)cc1	51%	·	-20%	6%	10%	-25%
CCc1ccc(N(C(=O)CNC(=O)c2ccco2)C(C(=O)NC2CCCC2)c2cccnc2)cc1 (stereo not drawn)	-4%	-3%	50µM*	5%	·	6%
S=C(Nc1ccc2c(c1)OCO2)Nc1ccc2c(c1)OCO2	?	-17%	-21%	?	-2%	?
COc1ccc(CN2CCNC(=O)C2CC(=O)NCc2cnn(C)c2)cc1OC (stereo not drawn)	84%	9%	-16%	-1%	7%	50µM*
CN(C)C1NC(=O)c2cc(-c3ccccc3)sc2N1 (stereo not drawn)	-14%	-24%	?	50µM*	-16%	?
COc1ccccc1NS(=O)(=O)c1ccc2[nH]c(=S)oc2c1	12%	·	-24%	·	1%	·
NCCCCNc1ncnc2ccc(-c3ccc4c(c3)OCO4)cc12	·	·	-32%	·	·	·
O=C1[C@H]2CCC=C[C@H]2[C@H](c2cccc(Br)c2)N1Cc1ccccc1	35%	112µM*	?	·	-5%	15%
COc1ccc(C(=O)NCc2ccc3c(c2)CCN3C(=O)c2ccc(Cl)cc2)c(OC)c1	19%	·	?	-16%	·	-19%[59 µM]
CCCCCC(=O)Nc1cc(S(=O)(=O)N2CCCCC2)ccc1N1CCOCC1	29%	7%	-3%	-2%	·	-2%[12.7 µM]
CCN1CCN(c2ccc(S(=O)(=O)N3CCCCC3)cc2NC(=O)Cc2ccccc2F)CC1	1%	·	-30%	7%	-7%	?
SMILES	HP1b chromo inh	Sfp PPTase inh	JMJD2A Tudor inh	BAZ2B inh	L3MBTL1 block	G9a block
Cc1cccc2cc(C(c3nnnn3C(C)(C)C)N3CCN(C(=O)c4ccco4)CC3)c(=O)[nH]c12 (stereo not drawn)	23%	56µM*	-10%	1%	1%	?
O=S(=O)(Nc1ccc(N=Nc2ccccc2)cc1)c1ccccc1	45µM*	21%	35µM*	35µM*	-25%	32µM*
Cc1ccc(/C(O)=C2\C(=O)C(=O)N(CCc3c[nH]c4ccccc34)C2c2cccnc2)cc1 (stereo not drawn)	7%	12%	?	-4%	17%	50µM*
CCn1ccc2cc(S(=O)(=O)N3CCCN(C(=O)NCC(=O)OC)CC3)ccc21	25%[57 µM]	·	-5%	0%	·	5%[59 µM]
CCc1ccc(-c2nc(SCC(=O)NCCOC)c(-c3ccc(C)cc3)[nH]2)cc1	-2%	·	-17%	-26%	·	-11%[59 µM]
CCC(Sc1nc2ccccc2c2nc(-c3ccccc3)nn12)C(=O)Nc1cccc(OC)c1 (stereo not drawn)	45%	·	1%	4%	·	-2%[59 µM]
C/C=C/c1ccc(OCC(O)CNCCc2ccc(OC)cc2)c(OC)c1 (stereo not drawn)	?	79µM*	20µM*	56µM*	·	7.9µM*
COc1cc(/C=N/N2CCN(Cc3ccc(C)cc3)CC2)cc(OC)c1O	?	-83%	40µM*	56µM*	-10%	·
COc1ccc(-n2c(Cc3cccn3C)nnc2SCC(=O)Nc2cc(Cl)ccc2OC)cc1	-23%	-7%	?	?	-12%	40µM*
CC(=O)c1ccc(NC(=S)N2CCN(c3cccc(Cl)c3)CC2)cc1	18%	17%	-7%	-12%	0%[11.4 µM]	10%
Fc1ccc(F)c(C2=NNC(=NCC3CCCO3)SC2)c1 (stereo not drawn)	23%	45µM*	-22%	?	-25%	?
Cn1c(=O)c2c(-c3ccccc3)n(Cc3cccnc3)cc2n(C)c1=O	36%	-4%	-18%	2%	2%	10µM*
CCN(Cc1ccccc1)C(=O)c1c(C)oc2ncn(C)c(=O)c12	19%	·	-10%	7%[57.1 µM]	·	-12%[59 µM]
O=C(NCc1cccnc1)c1nn(-c2ccc(Cl)cc2)nc1CO	8%	·	-20%	-1%	·	9%[59 µM]
CCOc1cc(C(=O)Nc2ccc3nc(Nc4cccc(Cl)c4)cc(C)c3c2)cc(OCC)c1OCC	22%	·	-18%	2%	·	1%[59 µM]
COc1ccc(OC)c(CN2CCC(C(=O)N3CCOCC3)CC2)c1	?	14%	2.2µM*	?	1%	10µM*
CCc1ccccc1Nc1nn2c(=O)c3ccc(C(=O)NC4CCC(C)CC4)cc3nc2s1 (stereo not drawn)	31%	·	2%	-2%	·	5%[59 µM]
CCOC(=O)C1CCCCN1Cc1cccc(OCc2ccccc2)c1 (stereo not drawn)	?	?	10µM*	?	17%	·
CCOCCCNC(=O)c1ccc2c(=O)n(CCc3ccc(OC)c(OC)c3)c(=O)[nH]c2c1	17%	·	-5%	1%	·	23%[59 µM]
CCOC(=O)c1c(NC(=O)c2c(C)noc2C)sc2c1CCCCC2	17%	56µM*	-25%	12%	15%	-10%[0.501 µM]
